SENP7 block: inhibitors of human SENP7 protease. Q9BQF6. recombinant SENP7, Z-RLRGG-aminoluciferin luminescence, 40 min. inhibition, % at 5 µM. 330,000 compounds, 1.5% hits. AID 434973;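 active = inhibition above about 50% at the single test dose, limit read from the data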
Platelet DG rel: platelet dense granule release activity. inhibition, %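 (compounds screened at 7.5 µM in platelet-rich plasma)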. human platelet-rich plasma, SFLLRN dense granule ATP release, luminescence. 300,000 compounds, 0.22% hits. AID 1663;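 active = mean replicate score, as percent of positive control, at or above 50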
SENP8 block-1: blocks the human protease SENP8; purified SENP8, Z-RLRGG-aminoluciferin cleavage, luminescence; 330,000 compounds, 1.2% hits; Q96LD8; AID 2540; inhibition, % at 10 µM; in the data active = inhibition above about 50%
SENP8 block-2: blocks human SENP8 cleavage of Nedd8 substrate. 360,000 compounds, 0.64% hits. recombinant SENP8, Nedd8 substrate fluorescence. inhibition, % at 20 µM; in the data active = inhibition mostly above about 40%, no sharp cut-off; inactive = mostly below about 27%
SENP6 inh: blocks the human protease SENP6 | Q9GZR1 | AID 2599 | Recombinant SENP6 catalytic domain, aminoluciferin luminescence | inhibition, % at 10 µM | 330,000 compounds, 1.8% hits;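 active = inhibition above about 50% at the single tested dose, limit read from the data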
Target sequence (Q9GZR1 628-1112 limits assumed): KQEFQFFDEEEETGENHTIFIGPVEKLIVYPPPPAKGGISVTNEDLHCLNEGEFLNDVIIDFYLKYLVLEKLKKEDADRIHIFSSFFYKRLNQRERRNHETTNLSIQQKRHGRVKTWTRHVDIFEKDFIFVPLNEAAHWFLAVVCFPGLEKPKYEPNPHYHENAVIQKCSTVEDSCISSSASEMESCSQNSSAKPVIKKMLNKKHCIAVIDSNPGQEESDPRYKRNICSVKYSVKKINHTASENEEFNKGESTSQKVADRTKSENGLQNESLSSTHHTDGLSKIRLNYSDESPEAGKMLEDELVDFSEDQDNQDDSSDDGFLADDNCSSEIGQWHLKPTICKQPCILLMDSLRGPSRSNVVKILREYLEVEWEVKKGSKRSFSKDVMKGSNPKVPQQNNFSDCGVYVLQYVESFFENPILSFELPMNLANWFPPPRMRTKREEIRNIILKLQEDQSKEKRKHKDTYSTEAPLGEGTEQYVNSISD
SENP8 confirm: confirmation of human SENP8 protease inhibitors | shares compounds with SENP7 block | Recombinant SENP8, Z-RLRGG-aminoluciferin luminescence, 60 min | inhibition, % at 12.5 µM | 6,200 compounds, 40% hits | AID 488912;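 active = mean inhibition across replicates above about 50%, limit read from the data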
SENP6 confirm: human SENP6 inhibition, confirmed | inhibition, % at 12.5 µM | 6,200 compounds, 58% hits | recombinant SENP6, Z-RLRGG-aminoluciferin luminescence | shares compounds with SENP7 block
SENP7 conf: human SENP7 inhibition, confirmed; shares compounds with SENP7 block; recombinant SENP7, Z-RLRGG-aminoluciferin luminescence, 40 min; inhibition, % at 12.5 µM; 6,200 compounds, 69% hits; AID 488917
Casp3 SENP sel: inhibits human caspase-3 in SENP selectivity test; shares compounds with SENP7 block; purified caspase-3, Z-DEVD-aminoluciferin luminescence, 60 min; inhibition, % at 12.5 µM; 6,200 compounds, 60% hits; AID 488918;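 active = mean inhibition above about 50%, limit read from the data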
Luc interf: luminescence interference (SENP counter-screen); AID 488919; shares compounds with SENP7 block; inhibition, % at 12.5 µM; 6,200 compounds, 39% hits; Pre-incubated SENP8/Z-RLRGG-aminoluciferin, luciferase luminescence interference;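 active = mean inhibition above about 50% when retested at one dose, limit read from the data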
Large screens that a line does not name were inactive (follow-up assays come after a bar, where shown). In the library only some 2.4% were active in any assay of this set; here they are far more common.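 Rule for the calls, unless noted: active = mean inhibition above about 50% in the one-dose retest (limit read from the data); inactive = the rest.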

O=C(Nc1ccc(S(=O)(=O)Nc2ncccn2)cc1)c1nn(Cc2ccccc2)c(=O)c2ccccc12	SENP8 block-1 66, SENP6 inh 85 | SENP8 confirm inactive | SENP6 confirm inactive | SENP7 conf inactive | Casp3 SENP sel inactive | Luc interf inactive
CCOc1cc(/C=C2\C(=O)N(c3ccc(C(N)=O)cc3)N=C2C)ccc1OC(=O)c1cccs1	SENP7 block 68, SENP8 block-2 66, SENP6 inh 63 | SENP8 confirm inactive | SENP6 confirm inactive | SENP7 conf inactive | Casp3 SENP sel inactive | Luc interf inactive
CCc1cccc(NC(=S)Nc2cccc3ccccc23)c1	SENP6 inh 77.6 | SENP8 confirm inactive | SENP6 confirm inactive | SENP7 conf inactive | Casp3 SENP sel inactive | Luc interf inactive
O=C(Nc1cccc(Br)c1)c1cccc(OC(=S)N2CCOCC2)c1	SENP7 block 54.7, SENP6 inh 56.8 | SENP8 confirm inactive | SENP6 confirm inactive | SENP7 conf 74.2 | Casp3 SENP sel inactive | Luc interf 51.1
O=C(COc1ccccc1)Nc1ccccc1Cl	none
CC(=NOC(=O)c1ccc(F)cc1)c1nccs1	none (no result: SENP7 block, Platelet DG rel, SENP8 block-1, SENP6 inh)
Cc1cc(NC(=O)c2ccccc2)ncc1NC(=O)c1ccco1	SENP7 block 91, SENP8 block-1 80, SENP6 inh 91 | SENP8 confirm 89 | SENP6 confirm 88 | SENP7 conf 99 | Casp3 SENP sel 96 | Luc interf 87
O=C(O)c1cc([N+](=O)[O-])ccc1NCCCc1ccccc1	SENP8 block-1 68, SENP6 inh 74 | SENP8 confirm 75 | SENP6 confirm 69 | SENP7 conf 73 | Casp3 SENP sel 52 | Luc interf 71
Cc1ccc(C)c(NC(=S)c2ccccn2)c1	none
O=C1NC(=O)C2(CCCC2)N1	none (no result: SENP7 block, Platelet DG rel, SENP8 block-1, SENP6 inh)
COc1ccc(N2C(=S)N(C(=O)c3ccccc3)C(=Nc3ccccc3)C2=Nc2ccccc2)cc1	SENP7 block 92, SENP8 block-1 73, SENP6 inh 83 | SENP8 confirm 67 | SENP6 confirm 82 | SENP7 conf 96 | Casp3 SENP sel 93 | Luc interf 60
Cc1cccc2sc(NC(=O)c3ccc(NS(=O)(=O)c4cccs4)cc3)nc12	SENP8 block-1 69.8, SENP6 inh 86.2 | SENP8 confirm inactive | SENP6 confirm 81.1 | SENP7 conf inactive | Casp3 SENP sel inactive | Luc interf inactive
Cc1ccc(-n2c(C)cc(/C=C3\SC(=O)NC3=O)c2C)cc1	none
Cc1ccc(O)c(N=Nc2ccccc2)n1	SENP7 block 100, Platelet DG rel 77, SENP8 block-1 95, SENP6 inh 93 | SENP8 confirm 95 | SENP6 confirm 98 | SENP7 conf 103 | Casp3 SENP sel 96 | Luc interf 62
O=C(c1cc(-c2cccc(O)c2)on1)N1CCCC1	SENP6 inh 50.1 | SENP8 confirm inactive | SENP6 confirm inactive | SENP7 conf 78.0 | Casp3 SENP sel 69.5 | Luc interf inactive
Cc1sc2nc(-c3ccccc3)oc(=O)c2c1C	SENP7 block 91, SENP8 block-1 76 | SENP8 confirm 62 | SENP6 confirm 63 | SENP7 conf 64 | Casp3 SENP sel 69 | Luc interf inactive
COc1ccc(-c2cc3ccc(OCc4nn[nH]n4)cc3oc2=O)cc1OC	SENP7 block 65.2, SENP8 block-1 50.7, SENP6 inh 75.9 | SENP8 confirm 66.8 | SENP6 confirm 66.2 | SENP7 conf 90.6 | Casp3 SENP sel 84.8 | Luc interf 72.2
Cc1nc(Nc2nc3ccccc3o2)nc2c1CCC2	SENP7 block 72, SENP6 inh 77 | SENP8 confirm inactive | SENP6 confirm 60 | SENP7 conf 86 | Casp3 SENP sel 75 | Luc interf inactive
Cc1cccc(/C(N)=N/OC(=O)c2ccc(Cl)cc2Cl)c1	SENP7 block 98, Platelet DG rel inconclusive, SENP8 block-1 97, SENP6 inh 94 | SENP8 confirm 99 | SENP6 confirm 100 | SENP7 conf 103 | Casp3 SENP sel 99 | Luc interf 96
COc1cc(OC)cc(C(=O)Nc2cccc(NC(C)=O)c2)c1	none
COc1ccc(NCc2nc3ccccc3n2CCOc2ccccc2)cc1	none
Cc1cc(C(=O)Nc2ccc3ccccc3c2)c(C)o1	SENP7 block 68.7, SENP8 block-1 73.3, SENP6 inh 84.3 | SENP8 confirm 84.5 | SENP6 confirm 84.3 | SENP7 conf 96.5 | Casp3 SENP sel 65.8 | Luc interf 67.6
COCCNC(=O)/C(C#N)=C/c1cccs1	none (no result: Platelet DG rel)
COc1ccc2c(c1)nc(-c1cccc(Br)c1)c(=O)n2C(c1ccccn1)c1nc2ccccc2[nH]1 (configuration not stated)	none (no result: SENP7 block, Platelet DG rel, SENP8 block-1, SENP6 inh)
Cc1ccc(S(=O)(=O)Oc2ccccc2/C=N/N=C(N)N)cc1	none
O=C(c1ccc(Cl)cc1)c1cnc(-c2ccc(Cl)cc2)s1	none
CC1C(=O)N2CCCc3cc(NC(=O)c4ccccc4Br)cc1c32 (configuration not stated)	none (no result: Platelet DG rel)
Cc1c(C(=O)O)cnc2cc(-c3ccc(Cl)cc3)nn12	SENP7 block 82, SENP8 block-1 82, SENP6 inh 91 | SENP8 confirm 89 | SENP6 confirm 88 | SENP7 conf 100 | Casp3 SENP sel 93 | Luc interf 87
O=[N+]([O-])c1cc(Cl)c2cccnc2c1O	none
O=C1N/C(=C\c2nc3ccccc3s2)c2ccccc21	SENP7 block 98.3, SENP8 block-1 84.1, SENP6 inh 91.9 (no result: SENP8 block-2) | SENP8 confirm inactive | SENP6 confirm inactive | SENP7 conf inactive | Casp3 SENP sel inactive | Luc interf inactive
Cc1ccccc1-c1nc(-c2ccccn2)no1	SENP7 block 100, SENP8 block-1 96, SENP6 inh 97 | SENP8 confirm 98 | SENP6 confirm 99 | SENP7 conf 102 | Casp3 SENP sel 98 | Luc interf 98
Cc1ccc(C(=O)N2CCN(c3ccccc3Cl)CC2)cc1[N+](=O)[O-]	none
Cn1c2ccccc2c(=O)c2cc(C#CC3(O)CCCCC3)ccc21	SENP7 block 97, SENP8 block-1 92, SENP6 inh 96 | SENP8 confirm inactive | SENP6 confirm 57 | SENP7 conf inactive | Casp3 SENP sel 62 | Luc interf 78
